# Experimental data: the supplement of paper PMC11732987, “Enantioselective OTUD7B fragment discovery through chemoproteomics screening and high-throughput optimisation” (Communications Chemistry, 2025)
# Values without a mark were called inactive.
# Key:
# Assay in all cases: log2 ratio of Biotin-Ahx-Ub-VS probe labelling (fragment/DMSO); higher = less target engagement (more negative = stronger competition), active = hit call of the paper (q ≤ 0.05, log2 ratio ≤ -1)
# Conditions in all cases: compound concentration: 200 uM; treatment time: 3 h
# OTUD6B = molecular target: T1, OTUD6B (UniProt Q8N6M0)
# T1 sequence (whole entry): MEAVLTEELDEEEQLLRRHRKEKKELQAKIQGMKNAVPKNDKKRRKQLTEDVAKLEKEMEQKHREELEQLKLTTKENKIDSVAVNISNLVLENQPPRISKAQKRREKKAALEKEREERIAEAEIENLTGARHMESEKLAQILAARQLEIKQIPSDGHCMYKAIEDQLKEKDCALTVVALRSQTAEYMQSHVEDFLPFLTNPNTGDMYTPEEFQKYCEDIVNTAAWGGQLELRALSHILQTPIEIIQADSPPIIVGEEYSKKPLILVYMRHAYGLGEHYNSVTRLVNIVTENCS
# Outline: (§1)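 HEK293T lysate in Tris/CHAPS/IGEPAL buffer with protease inhibitors (495 µg per sample) was given fragment at 200 µM or vehicle for 3 h, in triplicate. It then received Biotin-Ahx-Ub-VS at 0.5 µM final for 1 h. Labelled DUBs were NeutrAvidin-enriched, digested with LysC and trypsin, and run by diaPASEF LC-MS/MS. Values are average log2 fragment/vehicle ratios by unpaired t-test on global-median-normalised Spectronaut quantities of proteins with ≥2 unique peptides.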
# OTUD7B = molecular target: T2, OTUD7B (UniProt Q6GQQ9)
# T2 sequence (whole entry): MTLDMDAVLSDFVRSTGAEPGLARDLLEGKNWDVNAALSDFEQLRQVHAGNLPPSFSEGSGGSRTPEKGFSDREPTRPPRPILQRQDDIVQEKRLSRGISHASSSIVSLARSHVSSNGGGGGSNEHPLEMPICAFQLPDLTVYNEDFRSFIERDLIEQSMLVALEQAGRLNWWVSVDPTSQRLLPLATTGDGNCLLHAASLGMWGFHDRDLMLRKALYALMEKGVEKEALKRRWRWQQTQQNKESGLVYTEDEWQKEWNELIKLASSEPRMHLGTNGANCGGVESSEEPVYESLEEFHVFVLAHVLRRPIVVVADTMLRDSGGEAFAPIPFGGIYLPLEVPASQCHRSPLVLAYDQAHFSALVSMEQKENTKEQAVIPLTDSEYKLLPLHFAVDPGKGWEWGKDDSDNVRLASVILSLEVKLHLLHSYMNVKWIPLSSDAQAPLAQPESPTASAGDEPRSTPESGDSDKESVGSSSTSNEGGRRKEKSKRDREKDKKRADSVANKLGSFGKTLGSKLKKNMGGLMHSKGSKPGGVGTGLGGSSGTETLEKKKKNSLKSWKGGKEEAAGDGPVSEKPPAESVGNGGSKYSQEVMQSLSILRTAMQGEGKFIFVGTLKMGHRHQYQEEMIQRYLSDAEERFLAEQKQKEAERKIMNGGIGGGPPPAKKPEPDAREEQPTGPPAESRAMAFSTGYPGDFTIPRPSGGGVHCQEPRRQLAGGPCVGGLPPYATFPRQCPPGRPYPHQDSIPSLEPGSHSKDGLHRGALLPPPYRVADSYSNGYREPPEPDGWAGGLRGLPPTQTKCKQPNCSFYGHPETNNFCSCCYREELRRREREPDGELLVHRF
# Outline: as §1
# PRPF8 = PRPF8 (UniProt Q6P2Q9)
# Outline: as §1
# PSMD7 = molecular target: T3, PSMD7 (UniProt P51665)
# T3 sequence (whole entry): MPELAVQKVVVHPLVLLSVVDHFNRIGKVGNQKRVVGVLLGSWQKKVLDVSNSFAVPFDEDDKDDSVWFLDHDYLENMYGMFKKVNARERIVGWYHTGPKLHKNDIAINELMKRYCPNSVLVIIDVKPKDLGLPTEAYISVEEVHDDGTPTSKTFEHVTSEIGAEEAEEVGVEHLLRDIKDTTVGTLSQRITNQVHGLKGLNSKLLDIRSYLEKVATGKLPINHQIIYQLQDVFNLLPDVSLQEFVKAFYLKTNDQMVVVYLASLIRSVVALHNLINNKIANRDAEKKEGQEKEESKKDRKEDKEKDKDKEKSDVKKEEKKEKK
# Outline: as §1
# UCHL1 = UCHL1 (UniProt P09936)
# Chain of UCHL1 (P09936 whole entry, looked up): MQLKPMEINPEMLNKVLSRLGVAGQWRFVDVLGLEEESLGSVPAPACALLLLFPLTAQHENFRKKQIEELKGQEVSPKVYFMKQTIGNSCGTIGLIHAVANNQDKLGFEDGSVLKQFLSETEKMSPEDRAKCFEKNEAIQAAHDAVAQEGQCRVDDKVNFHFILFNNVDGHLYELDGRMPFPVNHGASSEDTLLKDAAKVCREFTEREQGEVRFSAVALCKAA
# Outline: as §1
# UCHL3 = molecular target: T4, UCHL3 (UniProt P15374)
# T4 sequence (whole entry): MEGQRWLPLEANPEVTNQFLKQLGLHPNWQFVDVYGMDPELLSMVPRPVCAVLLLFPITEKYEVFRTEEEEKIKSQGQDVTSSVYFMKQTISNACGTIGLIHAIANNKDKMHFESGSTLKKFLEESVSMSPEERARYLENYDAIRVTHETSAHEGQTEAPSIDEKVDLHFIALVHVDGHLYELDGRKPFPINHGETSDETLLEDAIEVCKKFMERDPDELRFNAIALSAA
# Outline: as §1
# UCHL5 = molecular target: T5, UCHL5 (UniProt Q9Y5K5)
# T5 sequence (whole entry): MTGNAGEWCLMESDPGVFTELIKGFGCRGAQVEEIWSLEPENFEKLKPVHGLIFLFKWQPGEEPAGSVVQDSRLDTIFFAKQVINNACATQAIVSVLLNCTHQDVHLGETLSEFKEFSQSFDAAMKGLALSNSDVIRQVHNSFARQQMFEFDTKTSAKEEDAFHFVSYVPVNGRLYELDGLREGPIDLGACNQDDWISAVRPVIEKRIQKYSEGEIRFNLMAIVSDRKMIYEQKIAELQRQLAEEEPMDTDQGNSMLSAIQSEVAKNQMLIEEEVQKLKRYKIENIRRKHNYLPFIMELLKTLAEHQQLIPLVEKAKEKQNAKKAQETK
# Outline: as §1
# USP10 = USP10 (UniProt Q14694)
# Chain of USP10 (Q14694 whole entry): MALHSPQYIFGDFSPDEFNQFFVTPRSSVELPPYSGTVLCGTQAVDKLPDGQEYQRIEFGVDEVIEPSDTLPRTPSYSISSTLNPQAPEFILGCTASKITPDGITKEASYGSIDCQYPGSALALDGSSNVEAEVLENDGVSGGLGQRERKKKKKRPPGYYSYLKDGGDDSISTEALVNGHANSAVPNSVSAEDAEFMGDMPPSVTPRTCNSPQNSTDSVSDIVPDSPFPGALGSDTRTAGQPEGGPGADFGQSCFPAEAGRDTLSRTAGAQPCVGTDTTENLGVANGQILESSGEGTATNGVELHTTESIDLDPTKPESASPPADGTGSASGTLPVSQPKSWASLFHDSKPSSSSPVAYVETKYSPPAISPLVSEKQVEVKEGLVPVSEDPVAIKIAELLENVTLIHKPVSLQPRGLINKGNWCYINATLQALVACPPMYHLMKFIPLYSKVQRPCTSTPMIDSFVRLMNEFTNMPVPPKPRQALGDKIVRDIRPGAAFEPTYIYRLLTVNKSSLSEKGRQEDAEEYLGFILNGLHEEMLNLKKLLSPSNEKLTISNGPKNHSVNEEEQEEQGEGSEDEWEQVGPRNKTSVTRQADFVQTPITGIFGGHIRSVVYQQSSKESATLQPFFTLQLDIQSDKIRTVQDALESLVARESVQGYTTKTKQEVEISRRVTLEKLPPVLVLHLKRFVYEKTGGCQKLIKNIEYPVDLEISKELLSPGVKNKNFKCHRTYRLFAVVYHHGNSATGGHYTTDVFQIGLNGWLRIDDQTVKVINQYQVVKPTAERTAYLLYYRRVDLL
# Outline: as §1
# USP15 = molecular target: T6, USP15 (UniProt Q9Y4E8)
# T6 sequence (whole entry): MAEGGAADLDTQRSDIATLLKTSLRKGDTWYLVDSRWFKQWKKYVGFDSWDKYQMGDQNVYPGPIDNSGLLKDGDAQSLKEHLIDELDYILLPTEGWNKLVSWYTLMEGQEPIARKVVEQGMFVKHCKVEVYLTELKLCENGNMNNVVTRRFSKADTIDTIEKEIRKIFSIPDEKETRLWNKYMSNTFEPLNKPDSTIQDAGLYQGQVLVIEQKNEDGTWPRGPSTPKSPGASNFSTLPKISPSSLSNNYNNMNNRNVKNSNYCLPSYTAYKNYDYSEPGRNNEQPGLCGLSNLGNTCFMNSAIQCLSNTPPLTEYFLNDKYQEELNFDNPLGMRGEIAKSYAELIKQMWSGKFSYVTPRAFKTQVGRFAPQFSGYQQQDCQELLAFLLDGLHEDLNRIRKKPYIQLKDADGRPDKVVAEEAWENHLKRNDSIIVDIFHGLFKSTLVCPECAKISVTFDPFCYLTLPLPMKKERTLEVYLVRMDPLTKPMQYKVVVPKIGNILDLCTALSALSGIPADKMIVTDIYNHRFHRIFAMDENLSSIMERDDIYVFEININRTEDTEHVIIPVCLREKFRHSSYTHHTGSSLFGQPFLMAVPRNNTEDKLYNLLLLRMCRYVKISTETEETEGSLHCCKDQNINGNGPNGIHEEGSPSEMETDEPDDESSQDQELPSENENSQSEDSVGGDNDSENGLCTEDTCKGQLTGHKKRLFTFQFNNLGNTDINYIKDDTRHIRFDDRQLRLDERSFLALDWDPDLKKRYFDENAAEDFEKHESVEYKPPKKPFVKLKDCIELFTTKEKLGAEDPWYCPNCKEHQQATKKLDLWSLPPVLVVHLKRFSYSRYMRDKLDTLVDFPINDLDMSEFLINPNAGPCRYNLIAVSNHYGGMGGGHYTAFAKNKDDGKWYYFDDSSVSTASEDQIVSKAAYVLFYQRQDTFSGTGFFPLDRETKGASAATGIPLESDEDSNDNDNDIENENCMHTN
# Outline: as §1
# USP16 = USP16 (UniProt Q9Y5T5)
# Chain of USP16 (Q9Y5T5 whole entry, looked up): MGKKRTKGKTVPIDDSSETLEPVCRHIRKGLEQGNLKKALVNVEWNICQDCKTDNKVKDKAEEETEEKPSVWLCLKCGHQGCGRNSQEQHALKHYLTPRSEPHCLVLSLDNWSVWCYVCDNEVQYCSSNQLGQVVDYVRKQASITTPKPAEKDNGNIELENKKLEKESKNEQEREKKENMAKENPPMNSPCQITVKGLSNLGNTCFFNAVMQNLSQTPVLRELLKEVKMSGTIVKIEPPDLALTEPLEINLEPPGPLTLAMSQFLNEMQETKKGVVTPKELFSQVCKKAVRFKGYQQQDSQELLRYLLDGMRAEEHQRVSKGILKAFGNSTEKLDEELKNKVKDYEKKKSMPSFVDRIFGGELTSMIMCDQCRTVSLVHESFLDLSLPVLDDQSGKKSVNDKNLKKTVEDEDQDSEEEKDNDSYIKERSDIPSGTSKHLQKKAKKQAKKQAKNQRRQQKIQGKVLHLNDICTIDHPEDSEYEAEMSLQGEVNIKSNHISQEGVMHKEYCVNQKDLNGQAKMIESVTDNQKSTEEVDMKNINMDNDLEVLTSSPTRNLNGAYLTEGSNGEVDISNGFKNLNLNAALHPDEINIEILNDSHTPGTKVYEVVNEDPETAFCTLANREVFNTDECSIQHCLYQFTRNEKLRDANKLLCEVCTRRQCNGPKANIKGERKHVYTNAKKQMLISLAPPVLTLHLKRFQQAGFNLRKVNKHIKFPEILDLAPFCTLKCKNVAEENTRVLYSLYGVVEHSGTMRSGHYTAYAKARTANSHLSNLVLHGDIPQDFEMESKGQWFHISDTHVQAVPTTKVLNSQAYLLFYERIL
# Outline: as §1
compound,measurement,setting,value
Cl.Cn1ncc2c1CCCC2NC(=O)CCl (stereo not given),log2 ratio of Biotin-Ahx-Ub-VS probe labelling,OTUD6B,-0.272
same,log2 ratio of Biotin-Ahx-Ub-VS probe labelling,OTUD7B,-2.04 (active)
same,log2 ratio of Biotin-Ahx-Ub-VS probe labelling,PRPF8,0.261
same,log2 ratio of Biotin-Ahx-Ub-VS probe labelling,PSMD7,0.0323
same,log2 ratio of Biotin-Ahx-Ub-VS probe labelling,UCHL1,-1.71 (active)
same,log2 ratio of Biotin-Ahx-Ub-VS probe labelling,UCHL3,0.241
same,log2 ratio of Biotin-Ahx-Ub-VS probe labelling,UCHL5,-0.145
same,log2 ratio of Biotin-Ahx-Ub-VS probe labelling,USP10,-0.078
same,log2 ratio of Biotin-Ahx-Ub-VS probe labelling,USP15,-0.335
same,log2 ratio of Biotin-Ahx-Ub-VS probe labelling,USP16,-0.096
